We go through 56 compounds from PubChem BioAssay AID743262 (National Center for Advancing Translational Sciences (NCATS), 2014).

In all, about 1,300 compounds went through this assay and about 25 (2%) were called active. Where a call stands in place of a potency, no number is given. About 9% were inconclusive and are not listed. Calls follow the shape of the dose curve; as a rule, active = well fitted activation curve with a large enough effect; inconclusive = small, poorly fitted or top-dose-only effect; inactive = flat fitted curve, though single readings scatter. The sample as a whole holds a higher share of actives than the screen did.
Potency is read from the fitted curve at half-maximal effect.

Chain of Glucagon-like peptide 1 receptor (Homo sapiens) (P43220 whole entry, looked up): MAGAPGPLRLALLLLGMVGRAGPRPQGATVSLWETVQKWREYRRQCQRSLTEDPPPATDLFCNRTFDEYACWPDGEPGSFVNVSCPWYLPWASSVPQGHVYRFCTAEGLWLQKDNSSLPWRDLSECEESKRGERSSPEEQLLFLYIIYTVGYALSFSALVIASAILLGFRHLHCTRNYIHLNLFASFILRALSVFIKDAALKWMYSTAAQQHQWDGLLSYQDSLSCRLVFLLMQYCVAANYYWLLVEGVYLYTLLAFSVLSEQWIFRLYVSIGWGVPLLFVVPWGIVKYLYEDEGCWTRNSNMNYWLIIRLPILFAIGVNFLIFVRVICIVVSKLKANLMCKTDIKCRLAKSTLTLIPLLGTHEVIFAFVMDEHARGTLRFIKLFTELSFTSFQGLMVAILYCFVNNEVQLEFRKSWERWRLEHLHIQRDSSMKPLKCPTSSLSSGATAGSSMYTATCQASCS

The experiment addresses Glucagon-like peptide 1 receptor (Homo sapiens) (UniProt P43220). Description: qHTS of GLP-1 Receptor Agonists: Hit Validation. The settings on record: HEK293 GLP-1R, cAMP-response luciferase, 4-6 h; series mostly up to 46.1 µM. An excerpt: The overall goal of this project was to develop a novel assay for discovering small molecule ligands for class B1 G protein-coupled receptors (GPCRs). Very few agonists (or inverse agonists) with generally weak activity for this entire group of physiologically important receptors are known to date. To establish proof-of-principle that this critical bottleneck can be overcome with a suitable screening approach, our studies focused on the class B1 receptor for glucagon-like peptide-1 (GLP-1R), a potential therapeutic target for diabetes and neurodegenerative disease. The assay was developed in a "mix and measure" format using a cell-based functional readout. Toward this goal, stably transfected HEK293 cell clones were established that co-express (i) a cAMP-responsive luciferase reporter gene, and (ii) GLP-1Rs that upon ligand interaction either stimulate (agonists) or inhibit (inverse agonists) luciferase activity. In different cell lines to be used for screening, expressed GLP-1Rs are specifically optimized for high sensitivity detection of either weak agonists (hypersensitive receptor) or inverse agonists (constitutively active receptor mutant). In addition, control cell lines were developed that express either the cAMP-responsive reporter gene without recombinant GLP-1Rs (enabling initial exclusion of GLP-1R independent effects of candidate probes), or the reporter gene together with wild type GLP-1Rs (for confirmation of probe activity at this receptor), or the reporter gene in combination with the constitutively active orphan receptor GPR119 (enabling initial exclusion of GLP-1R independent inhibitory effects of candidate inverse agonists). To that end, this assay was optimized for 1536-well format and screened against the MLSMR. NIH Molecular Libraries Probe Production Network [MLPCN] NIH Chemical Genomics Center [NCGC] Grant: NS064851 PI Name: Martin Beinborn, Tufts Medical Center
In a white solid 1536-well plate, 6 uL of cells are dispensed in DMEM without phenol red, 10% Nu serum, and 1% pen-strep medium. The plates are then incubated for 12 hours at 37 deg C at 5% CO2 before 23 nL of compounds are added. After a 4-6 hr incubation at37 deg C and 5% CO2, 3 uL of detection reagent are added and after a 12 min incubation at RT, a luminescent read is obtained on the ViewLux.
For orientation: Quantitative high-throughput screening tests each substance at several concentrations.
With `CC(=NNC(=S)Nc1ccc(C)cc1)c1ccccn1`, the Potency entry is “inactive”.
Then `CCC(=O)Nc1sc2c(c1C#N)CCCCC2`, with “inactive”; and `CCOC(=O)n1c(=O)n(Cc2ccccc2Cl)c2ccccc21`, with “inactive”.
For the compound `COc1ccc(CSc2nnnn2-c2ccccc2)cc1`, the Potency result was “inactive”.
On to `COC(=O)c1ccc(Cn2nc(-c3cc(C)ccc3C)ccc2=O)cc1`, for which the Potency result was “inactive”.
`CCOC(=O)c1nnn(-c2nonc2N)c1-c1cccs1`: the Potency entry is “inactive”.
For the compound `CN(C)c1ncnc2sc(-c3ccccc3)cc12`, the Potency entry was “inactive”.
Then `CCOC(=O)c1c(NC2OC(=O)c3c2ccc(OC)c3OC)sc(C(=O)OC(C)(C)C)c1C` (stereo unspecified), with “inactive”; and `Cc1nc(N2CCOCC2)c2c(C)c(C(=O)Nc3ccccc3C(F)(F)F)sc2n1`, with “inactive”.
As to `c1ccc(Cn2nnc3c(N4CCC5(CC4)OCCO5)ncnc32)cc1`, the Potency result was “inactive”.
Take `CC(=O)Nc1nc(CC(C)C)cc2c1c(=O)oc1ccccc12`: the Potency result is “inactive”.
For the compound `COC(=O)CSc1ncnc2scc(-c3ccccc3)c12`, the Potency entry is “inactive”.
Then `COc1ccccc1Nc1cc(C(=O)NCc2cccnc2)c2ccccc2n1`, with “inactive”; and `CCOC(=O)c1c(C)n(-c2ccccc2)c2ccc(OCCN(C)C)cc12`, with “inactive”; and `CCOC(=O)c1cnc2c(c(C)nn2CC)c1NC1CC1`, with “inactive”.
`CCOC(=O)c1sc(NC(=O)/C=C/c2cnn(CC)c2C)c(C(=O)OCC)c1C`: the Potency result was “inactive”.
In the case of `COc1ccc(CCN(C)C(=O)CCc2nnc(-c3ccccc3)o2)cc1OC`, the Potency result was “inactive”.
Then `COc1ccc(C(=O)c2cc([N+](=O)[O-])ccc2N2CCOCC2)cc1`, with “inactive”; and `COc1ccc(-c2nc(C#N)c(NCc3ccc(C)cc3)o2)cc1OC`, with “inactive”.
Turning to `COCCNc1nc(Nc2ccc(C)cc2C)c2sccc2n1`, the Potency is 9.2 µM (active).
For the compound `Cc1nn(-c2ccccc2)c(Cl)c1/C=N/NC(N)=O`, the Potency result was “inactive”.
In the case of `COc1cccc(C(C)(O)c2nc(-c3ccc(OC)c(OC)c3)cs2)c1` (stereo unspecified), the Potency result is “inactive”.
Consider `Cc1ccccc1Nc1nc(N)nc(-c2oc3ccccc3c2C)n1`, for which the Potency entry is “inactive”.
Then `COc1cccc(OCCNc2cc(N3CCOCC3)ccc2[N+](=O)[O-])c1`, with “inactive”; and `O=c1c2c3c(sc2nc(NCCO)n1Cc1ccco1)CCCCC3`, with “inactive”; and `COc1ccc(-c2nnc(OCc3nc4ccccc4n3C)c3ccccc23)cc1`, with “inactive”.
Consider `Cc1ccc(C)c(S(=O)(=O)Nc2cc3c4c(c2)CCC(=O)N4CCC3)c1`, for which the Potency result is “inactive”.
Then `COc1cc(-c2cnc3c(NC=O)cc(-c4ccccc4Cl)cn23)cc(OC)c1OC`, with 5.8 µM (active); and `CC(=O)c1oc2ccccc2c1NC(=O)CN1CCCCC1`, with “inactive”; and `C=CCOc1ccc(CNc2nccs2)cc1OCC`, with “inactive”.
With `C=CCN1N=C(c2ccc(Cl)s2)CSC1=O`, the Potency entry was “inactive”.
Regarding `COc1ccc(C(=O)NCC2(c3ccc(OC)c(OC)c3)CCCC2)cc1OC`, the Potency entry was “inactive”.
As to `CC1CN(c2nc(N(C)c3ccccc3)nc(N)c2[N+](=O)[O-])CC(C)O1` (stereo unspecified), the Potency result was “inactive”.
On to `O=[N+]([O-])c1cnccc1NC1CCCCC1`, for which the Potency result is “inactive”.
Regarding `CCOC(=O)c1c(C)[nH]c2cc(Br)c(O)cc12`, the Potency result was “inactive”.
Then `Cc1c(C)n(Cc2ccccc2)c2ncnc(NCCO)c12`, with “inactive”; and `N#Cc1c(-c2ccc(F)cc2)noc1N`, with “inactive”; and `COc1ccc(-c2cc(C(=O)N3CCCC(C(F)(F)F)C3)c3ccccc3n2)cc1OC` (stereo unspecified), with “inactive”.
Take `COc1ccc(-c2cc(NC=O)c3ncc(-c4ccc(OC)c(OC)c4)n3c2)cc1`: the Potency was 18.4 µM (active).
For the compound `CCOCCCn1c(=NC(=O)c2cccnc2)c(C(=O)OCC)cc2c(=O)n3ccccc3nc21`, the Potency entry is “inactive”.
Regarding `CCOc1ccc(Br)cc1S(=O)(=O)Nc1ccc(C(=O)OCC(=O)N(C)c2ccccc2)cc1`, the Potency entry was “inactive”.
Take `COc1ccc(-c2nc(C#N)c(NC(C)c3ccccc3)o2)cc1OC` (stereo unspecified): the Potency result was “inactive”.
Take `CC(CCc1ccco1)NC(=O)c1cccc2c1C(=O)N(C1CCCCC1)C2` (stereo unspecified): the Potency result is “inactive”.
Then `COc1ccc(-c2cc(C3CC3)nc(N)c2C#N)cc1`, with “inactive”; and `COc1cc2c(cc1OC)CN(C(=O)c1ccc(S(=O)(=O)N(C)c3ccccc3)cc1)CC2`, with “inactive”; and `CCOC(=O)c1sc(NC(=O)C2=COCCO2)c(C#N)c1C`, with “inactive”.
Then `COC(=O)CCSCC(=O)N1N=C(c2ccc(OC)cc2)CC1c1cccc(OC)c1OC` (stereo unspecified), with “inactive”; and `CCc1ccc(C(=O)COC(=O)c2cc([N+](=O)[O-])ccc2N2CCOCC2)cc1`, with “inactive”.
Turning to `COc1cc(SC)ccc1C(=O)Nc1ccccc1`, the Potency result is “inactive”.
On to `COc1cc2c(cc1OC)C(C)N(C(=O)C1COc3ccccc3O1)CC2` (stereo unspecified), for which the Potency entry is “inactive”.
Then `O=C1CN(c2nc(-c3cccnc3)nc3sc4c(c23)CCCC4)CCN1`, with “inactive”.
`Cc1c(C(=O)N(C)C(C)c2ccccn2)oc2c(F)cccc12` (stereo unspecified): the Potency result was “inactive”.
As for `CC(=O)Nc1cc(-c2ccccc2Cl)cn2c(-c3ccc(S(C)(=O)=O)cc3)cnc12`, the Potency entry is “inactive”.
Then `COC(=O)c1ccc(CSc2nnc3nc(C)cc(C)n23)cc1`, with “inactive”.
`CCOC(=O)c1c(NC(=O)Cc2ccccc2)sc2c1CCN(CC)C2`: the Potency result is “inactive”.
Then `CCSc1cc(C)nc2c(-c3ccccc3)c(C)nn12`, with “inactive”.
